Results reported in the supplement of paper PMC11577813, “Eurasian spruce bark beetle detects lanierone using a highly expressed specialist odorant receptor, present in several functional sensillum types” (BMC Biology, 2024).
± gives the standard deviation of the averaged measurements.

Legend:
[1] = tested on: (+)-isopinocamphone A-neuron OSN class; test: net action potential response of A-neuron (blank-subtracted) (spikes/s (Hz)); higher = stronger excitation; conditions: 10 µg on filter paper; neuron: A neuron (large spike amplitude)
How it was run: (§1)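 Single sensillum recordings with tungsten electrodes were taken from one fixed antenna of live lab-reared adult Ips typographus, with each compound (10 μg in paraffin oil on filter paper in a pipette) given as a 0.5 s pulse at 0.3 L/min into a humidified, charcoal-filtered 1.8 L/min airstream. AutoSpike counts of A-neuron or B-neuron spikes in 0.5 s windows had the pre-stimulus count subtracted. Responses were then converted to spikes/s, blank-subtracted and averaged over 1–4 sensilla.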

[2] = tested on: (+)-trans-4-thujanol A-neuron OSN class; test: as above; conditions: 10 µg on filter paper; neuron: A neuron (large spike amplitude)
How it was run: as §1

[3] = tested on: (5S,7S)-trans-conophthorin A-neuron OSN class; test: as above; conditions: 10 µg on filter paper; neuron: A neuron (large spike amplitude)
How it was run: as §1

[4] = tested on: ipsdienol A-neuron OSN class; test: as above; conditions: 10 µg on filter paper; neuron: A neuron (large spike amplitude)
How it was run: as §1

[5] = tested on: myrcene A-neuron OSN class; test: as above; conditions: 10 µg on filter paper; neuron: A neuron (large spike amplitude)
How it was run: as §1

[6] = tested on: p-cymene A-neuron OSN class; test: as above; conditions: 10 µg on filter paper; neuron: A neuron (large spike amplitude)
How it was run: as §1

[7] = tested on: lanierone-responsive B-neuron OSN class (ItypOR36); test: net action potential response of lanierone B-neuron (blank-subtracted) (spikes/s (Hz)); higher = stronger excitation; conditions: 10 µg on filter paper, neuron: B neuron (small spike amplitude)
How it was run: as §1

[8] = co-localized A-neuron class: (4S)-cis-verbenol
[9] = co-localized A-neuron class: (5S,7S)-trans-conophthorin
[10] = co-localized A-neuron class: (+)-isopinocamphone
[11] = co-localized A-neuron class: (+)-trans-4-thujanol
[12] = co-localized A-neuron class: ipsdienol
[13] = co-localized A-neuron class: myrcene
[14] = co-localized A-neuron class: p-cymene

SMILES	net action potential response [1]	net action potential response [2]	net action potential response [3]	net action potential response [4]	net action potential response [5]	net action potential response [6]	net action potential response [7, 8]	net action potential response [7, 9]	net action potential response [7, 10]	net action potential response [7, 11]	net action potential response [7, 12]	net action potential response [7, 13]	net action potential response [7, 14]
CC(=O)c1ccccc1 [Acetophenone]	2.67 ± 4.2	2 ± 2.8	2 ± 2	-4 ± 5.3	-2	4.67 ± 7.6	0 ± 5.3	-3.33 ± 4.2	-0.667 ± 2.3	1.5 ± 1	-4.67 ± 3.1	4	1.33 ± 10
CC(=O)OC/C=C(\C)CCC=C(C)C [Geranyl acetate]	0.667 ± 7	0	2 ± 7.2	2	-4	1 ± 1.4	-2.67 ± 7.6	-2 ± 9.2	-0.667 ± 2.3	-2 ± 4.3	-2 ± 5.3	0	-2 ± 5.7
C=C(C)C1CC=C(C)C(=O)C1 (racemic) [(±)-Carvone]	-1.33 ± 1.1	1 ± 2.6	1 ± 3.5	–	0	30 ± 22	-1.33 ± 5	1.5 ± 2.5	2.67 ± 2.3	1 ± 2.6	-4.67 ± 2.3	6	0 ± 5.3
CC[C@H]1O[C@]2(C)CCC[C@H]1O2 (racemic) [(±)-exo-Brevicomin]	-0.667 ± 4.2	2.5 ± 2.5	173 ± 40	–	6	0 ± 2	0 ± 2	-4 ± 2	-2	-1 ± 1.1	4 ± 12	2	-3.33 ± 2.3
C=CC(C)(C)O [2-Methyl-3-buten-2-ol]	0.667 ± 1.1	7 ± 11	3.33 ± 4.2	–	-8	1 ± 1.4	-4.67 ± 5	-4.67 ± 7	2 ± 2	-3.5 ± 7.2	3.33 ± 11	4	-6 ± 2.8
CC1=CCC2CC1C2(C)C (stereo not drawn) [(-)-α-Pinene]	4 ± 3.5	-0.5 ± 1.9	2.67 ± 3.1	–	2	5.33 ± 6.4	-6 ± 4	-1.33 ± 2.3	2 ± 2	0 ± 5.7	-1.33 ± 4.2	2	-5.33 ± 4.6
C=C1CCC2(C(C)C)CC12 (racemic) [(±)-Sabinene]	0.667 ± 3.1	6.5 ± 5.5	0.667 ± 3.1	–	34	1.33 ± 6.4	0.667 ± 6.4	-1.33 ± 1.1	-1.33 ± 2.3	0.5 ± 1.9	1.33 ± 9.2	-4	-4 ± 5.3
CC1(C)C2CC=C(CO)C1C2 (racemic) [(±)-Myrtenol]	1.33 ± 5	1.5 ± 2.5	-1 ± 3.5	–	2	1.33 ± 3.1	-0.667 ± 3.1	2.5 ± 6	-1.33 ± 3.1	0 ± 2.3	-2 ± 14	-6	0 ± 2
c1ccc2c(c1)CCO2 [2,3-Dihydrobenzofuran]	2 ± 2	-1.5 ± 1.9	1.33 ± 3.1	–	-6	6.67 ± 5.8	3.33 ± 9.2	-0.667 ± 4.2	0.667 ± 11	2.5 ± 3.4	-3.33 ± 3.1	-2	6 ± 8.7
CCC1CCC2(CCCO2)O1 (racemic) [(±)-Chalcogran]	-3.33 ± 1.1	9 ± 10	175 ± 15	–	2	0.667 ± 3.1	-1.33 ± 5.8	-4 ± 5.3	-1.33 ± 2.3	-1.5 ± 3.4	-0.667 ± 1.1	-8	-2.67 ± 2.3
CCC/C=C/C=O [(E)-hex-2-enal]	-3.33 ± 2.3	1 ± 5.8	4.67 ± 4.2	-0.667 ± 1.1	2	3 ± 1.4	-2.67 ± 18	0 ± 2	-2.67 ± 3.1	-1.5 ± 3.4	0.667 ± 1.1	-6	-2 ± 8.5
